Source: PubChem BioAssay (National Center for Advancing Translational Sciences (NCATS))
Hits are enriched below; roughly 10% of the tested compounds scored in any of these assays.
ALDH1A1 block = ALDH1A1 (human) enzyme inhibition. Potency, µM (series often up to 75.3 µM), for inactives: at the top dose activity, negative = inhibition, usual class: inhibitors. Purified ALDH1A1, NADH fluorescence, propionaldehyde substrate. P00352. 7.3% of 220,000 active;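 note: potency is the fitted concentration of half-maximal effect; plate controls were no enzyme wells and a reference inhibitor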
Target sequence (P00352 whole entry, looked up): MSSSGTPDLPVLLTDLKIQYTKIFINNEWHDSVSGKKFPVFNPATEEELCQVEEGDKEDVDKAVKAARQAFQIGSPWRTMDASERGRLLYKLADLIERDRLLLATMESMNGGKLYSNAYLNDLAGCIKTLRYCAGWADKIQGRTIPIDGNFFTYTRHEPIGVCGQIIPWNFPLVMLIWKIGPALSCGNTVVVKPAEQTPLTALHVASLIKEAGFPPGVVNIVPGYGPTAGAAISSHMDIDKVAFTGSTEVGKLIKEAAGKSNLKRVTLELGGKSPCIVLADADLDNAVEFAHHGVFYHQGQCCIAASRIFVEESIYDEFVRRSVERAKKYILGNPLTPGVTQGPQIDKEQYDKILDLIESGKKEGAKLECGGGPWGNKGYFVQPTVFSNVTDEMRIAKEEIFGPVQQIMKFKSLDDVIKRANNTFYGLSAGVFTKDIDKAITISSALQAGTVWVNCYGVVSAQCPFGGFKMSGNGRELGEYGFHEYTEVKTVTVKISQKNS
HPGD inh = HPGD (human) dehydrogenase inhibition; P15428; purified HPGD, NADH fluorescence kinetic, PGE2 substrate; Potency, µM, for the others: at the top dose activity change, negative = inhibition, hits mostly inhibitors; 4.3% of 150,000 active; note: potency is the fitted concentration of half-maximal effect
Target sequence (P15428 whole entry, looked up): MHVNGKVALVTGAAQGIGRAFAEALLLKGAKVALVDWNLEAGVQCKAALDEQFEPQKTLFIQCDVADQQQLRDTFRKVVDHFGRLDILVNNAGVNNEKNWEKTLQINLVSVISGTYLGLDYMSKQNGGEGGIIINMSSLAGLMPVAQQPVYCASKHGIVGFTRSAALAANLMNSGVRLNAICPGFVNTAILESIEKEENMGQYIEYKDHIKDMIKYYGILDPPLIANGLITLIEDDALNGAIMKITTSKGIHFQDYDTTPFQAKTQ
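NADH formation kinetics: reaction with 30 uM PGE2 and 1 mM NAD+ (final), 20 nM enzyme, Tris-HCl pH 8 with Tween 20, after 15 min compound preincubation at room temperature. Fluorescence change, last versus first of five reads.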
Luc counter = counter-screen: inhibitors of Kinase-Glo firefly luciferase; Q27757; Kinase-Glo luciferase, ATP luminescence, 8 min; Potency, µM (series often up to 38.3 µM), inactives show top-dose activity change, negative = inhibition, most hits filed as inhibitors; 0.28% of 200,000 active; AID 1379; active = well fitted inhibition curve with a large enough effect; inconclusive = small, poorly fitted or top-dose-only effect; note: potency is the fitted concentration of half-maximal effect; nearly all actives have a fitted effect of over 60% in size
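Compounds were added to a substrate mix at pH 7.2 (50 mM imidazole, 10 uM ATP, within the enzyme's linear range), followed by Kinase-Glo detection reagent; luminescence was measured after 8 minutes at ambient temperature.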
LMNA splice mod = changes lamin A minigene splicing in HeLa cells; HeLa LMNA splicing GFP/RFP minigene ratio, 48 h; Potency, µM (doses to about 46.1 µM), inactives show top-dose ratio change, negative = inhibition, most hits filed as inhibitors; 0.01% of 200,000 active; AID 1487; active = well fitted inhibition curve with a large enough effect in the signal ratio, with a control signal flat, not every such curve was filed as active; inconclusive = small, poorly fitted or top-dose-only effect, or effect the other way, or a change in a side signal; the % refers to the signal ratio; note: potency is the fitted concentration of half-maximal effect
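S3 HeLa cells stably expressing lamin A-EGFP splicing minigene plus DsRed2, 600 cells/well, 48 h compound exposure at 37C. Laser-scanning cytometry; analysed as GFP (500-530 nm)/RFP (575-640 nm) total intensity ratio; 0.5% DMSO vehicle.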
PNC inhibitor = blocks assembly of the perinucleolar compartment; 3.1% of 140,000 active; PC3M PTB-GFP, PNC prevalence imaging, 16 h; hits give low values; activity change (PNC), negative = inhibition, % at 10 µM;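 active = readout at or below -70, meaning at least 70% loss of cells showing the perinucleolar compartment, a nuclear body marking cancer cells; inconclusive = readout between -30 and a set limit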;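 note: plate controls were DMSO wells for no effect and camptothecin positive control wells for full effect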
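Read-out is percentage of cells bearing a perinucleolar compartment, from automated 20x imaging of fixed, Hoechst-stained PC3M PTB-GFP cells. Cells were seeded 4 h, then exposed 16 h to compound (23 nl of library stock) in duplicate plates.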
Numbers without * were called inactive; ? = inconclusive; · = no result given; [ ] = dose if it differs, or a comment. Unless noted, calls come from the whole dose curve; as a rule, active = well fitted inhibition curve with a large enough effect (not every such curve was filed as active); inconclusive = small, poorly fitted or top-dose-only effect, or another doubt; inactive = no such curve, though single readings can be large or run the other way. Unless noted, % is set by controls: 0 for no effect and ±100 for the full control effect.

SMILES | ALDH1A1 block | HPGD inh | Luc counter | LMNA splice mod | PNC inhibitor
COC(=O)c1ccc(-n2nnnc2SC)cc1 | 28.2µM* | 12.6µM* | 0.4% | -3.6% | 0.8
O=C1/C(=C/c2ccccc2)CCC1C1CCCC1 (stereo not given) | -8.0% | ? | -3.9% | -13.8% | 19.7
CCC(=O)Nc1sc2c(c1C#N)CC(C)(CC)OC2 (stereo not given) | -6.9% | 39.8µM* | 0.0% | 11.0% | 23.7
O=C(CCSCc1ccccc1Cl)NCCc1ccccc1 | · | · | · | -7.6%[46 µM] | ·
N#Cc1nc(-c2ccco2)oc1NCc1cccnc1 | ? | ? | -2.5% | 2.2% | 36.1
Cc1ccc(S(=O)(=O)Oc2ccc(/C=C(/NC(=O)c3ccccc3)C(=O)Nc3ccccc3)cc2)cc1 | ? | ? | -5.5% | 3.7% | 27.1
COc1cccc(-c2csc(N3CCN(C(=O)Nc4ccccc4Cl)CC3)n2)c1 | 22.4µM* | · | 0.0% | ? | ·
Cc1cccc(-n2ncc(C(=O)N3CCN(C4CCCCC4)CC3)c2C2CCN(C(=O)OC(C)(C)C)CC2)c1 | · | · | · | -14.7%[46 µM] | ·
O=C1C(Cl)=C(NC2CCc3ccccc32)C(=O)c2ncccc21 (stereo not given) | 11.2µM* | -9.1% | -4.6% | · | ·
COC(=O)CN1C(=S)N(c2ccc(OC)cc2)C(=O)C1CC(=O)Nc1ccc(F)cc1 (stereo not given) | ? | · | -0.3% | 10.2%[46 µM] | ·
Cc1nnc(NC(=O)C2C3C=CC(O3)C2C(=O)O)s1 (stereo not given) | 28.2µM* | -12.9% | 1.8% | 13.1% | 1.4
CC1CCCCN1S(=O)(=O)c1ccc(C(=O)Nc2sccc2C(N)=O)cc1 (stereo not given) | 14.1µM* | 28.2µM* | -7.7% | ? | ?
COc1cccc(CC2(CO)CCCN(Cc3[nH]c4ccc(C)cc4c3C)C2)c1 (stereo not given) | 22.4µM* | · | · | · | ·
COCOc1c2c(c(OCOC)c3c(OCOC)cccc13)/C(=N/NS(C)(=O)=O)C1=C2CCCC1 | -13.8% | ? | -0.8% | · | ·
CC1CCCCN1S(=O)(=O)c1ccc(S(=O)(=O)N2CCN(c3ccc(F)cc3)CC2)cc1 (stereo not given) | -1.2% | -11.0% | -4.7% | -2.6% | -113.8*
Cc1ccc(-c2cccc(-c3cc(=O)oc4ccc(C(C)(C)C)cc34)c2)cc1 | 19.6% | -5.7% | 2.5%[39.9 µM] | · | ·
Cc1ccc2nc(SCC(=O)NCc3ccco3)c(C#N)cc2c1 | -7.9% | 7.94µM* | -2.5% | 13.7% | -18.0
Cc1ccc2[nH]c3c(c2c1)CN(C(=O)CN1CC(C)OC(C)C1)CC3 (stereo not given) | 11.2µM* | -8.9% | 0.2% | -2.9% | ?
COc1ccc(-n2nc(C(=O)NCC(=O)NCC3CCCO3)c3ccccc3c2=O)cc1 (stereo not given) | ? | -26.7% | -2.4% | 9.3% | -8.8
O=c1oc2ccccc2c(N2CCCC2)c1CN1CCCC1 | 14.1µM* | -25.5% | 1.9% | ? | ?
CCN(CC)C(=O)C1=C(C)NC(=S)NC1c1ccc(C)s1 (stereo not given) | 8.91µM* | · | 3.6% | 4.2%[46 µM] | ·
Cc1nnc(N2C(=O)c3cccc4cccc(c34)C2=O)s1 | ? | ? | 11.3% | 10.1% | -111.1*
COc1ccc(O[C@H]2C=C[C@@H](c3ccccc3)O[C@@H]2COC(=O)CC/C(C)=N/OC[C@@H](O)COCc2ccco2)cc1 | 10µM* | -16.9% | 1.9% | ? | -2.5
COc1ccccc1CNC(=O)c1ccc(N2CCCC2)c(NC(=O)NCc2ccccc2)c1 | · | · | · | -4.8%[46 µM] | ·
CCCCOc1ccc(C(=O)N2CCN(CCc3ccccn3)CC2)cc1 | · | · | · | -10.4%[46 µM] | ·
SMILES | ALDH1A1 block | HPGD inh | Luc counter | LMNA splice mod | PNC inhibitor
COc1ccc(NC(=O)N2CCCC3(CCN(C(=O)c4cccn4C)CC3)C2)cc1 | ? | -8.8% | -4.3% | · | ·
O=C(c1cccc(F)c1)N1CCN(c2ccc([N+](=O)[O-])c(N3CCOCC3)c2)CC1 | 7.94µM* | -9.6% | -0.3% | 1.9% | -25.3
COc1ccccc1N1CCN(C(=O)c2ccc(CS(=O)(=O)c3ccccc3OC)o2)CC1 | 17.8µM* | -8.0% | 1.7% | ? | ?
COc1ccc(NC(=O)N2CC[C@@]3(CCCN(C(=O)c4cnccn4)C3)C2)cc1 | -1.5% | -1.1% | -2.2% | · | ·
O=C(C1=C(O)C(=O)N(c2ncccn2)C1c1ccc(Cl)c(Cl)c1)c1ccco1 (stereo not given) | 7.94µM* | ? | 4.6% | 25.4% | ?
CN(C)S(=O)(=O)c1ccc(/C(O)=C2/C(=O)C(=O)N(Cc3cccnc3)C2c2ccncc2)cc1 (stereo not given) | 14.1µM* | -13.3% | -1.0% | 4.5% | -8.7
CC(=O)NCCNc1nc(-c2cccc(NS(C)(=O)=O)c2)nc2ccccc12 | 2.6% | · | · | 3.9% | ·
Cc1ccc(-c2c[n+](CC(=O)N3c4ccccc4Sc4ccccc43)c3n2CCC3)cc1 | ? | 3.0% | 4.7% | ? | ?
Cc1ccc(-n2ncc3c(=O)n(CC(=O)NCc4ccco4)cnc32)cc1 | 6.8% | -19.9% | 0.9% | -18.6% | -100.0*
COc1cc(OC)c(NS(=O)(=O)c2cc3c(cc2C)N(C(C)=O)CCO3)cc1Cl | · | · | · | -20.6%[46 µM] | ·
O=C(CSc1nnnn1C1CCCC1)c1ccc2c(c1)OCCO2 | 3.16µM* | -19.4% | 2.1% | 1.4% | 24.5
Cc1ccccc1-c1cc(-c2ccccc2O)n[nH]1 | 10.3% | ? | 0.8% | -4.1% | 4.3
Cc1ccc(-c2n[nH]c(=S)c3ccccc23)cc1 | 0.355µM* | · | 0.6% | -17.4%[46 µM] | ·
Cc1ccc(S(=O)(=O)NCC2CCC(C(=O)NCc3ccco3)CC2)cc1 (stereo not given) | 2.82µM* | -16.3% | 0.2% | 14.8% | 8.3
CS(=O)(=O)N(CC(=O)O)Cc1ccccc1 | -5.9%[13.5 µM] | -6.7% | 2.8%[7.66 µM] | · | ·
C=CCNC(=O)c1cc(Cl)ccc1Cl | -0.4% | 20µM* | -5.6% | 2.2% | -9.1
CN(C)CCNC(=O)c1ccc(-c2nn(C)c(=O)c3ccccc23)cc1 | -11.9% | 20µM* | 3.0% | 2.7% | ?
Cc1cc(NC(=O)C2CC2)n(-c2nc3ccccc3s2)n1 | ? | · | -0.1% | -9.0%[46 µM] | ·
COC(=O)CS | 3.7% | -5.9% | · | · | ·
OCCn1c(CSc2nnc(-c3ccco3)n2-c2ccccc2)nc2ccc(Cl)cc21 | 12.6µM* | ? | 0.7% | 3.2% | -8.2
O=C(Nc1ccc(F)cc1)C1CCN(c2nnnn2-c2ccccc2)CC1 | 14.1µM* | -7.7% | -0.4% | -6.3% | -24.8
COC(=O)c1ccc(NC(=O)C2CCCN2S(=O)(=O)c2ccc(OC)cc2)cc1 (stereo not given) | ? | -3.9% | -3.1% | 2.9% | ?
S=C(Nc1ccc2nsnc2c1)N1CCCC1 | 25.1µM* | · | -28.2% | -21.1%[46 µM] | ·
